Screening results from PubChem.
Shown are actives, neighbours in structure and some others; about 11% of the full set was active somewhere.
G9a inh – inhibitors of human histone lysine methyltransferase G9a. 350,000 tested, 8.8% active. Potency, µM (titrated, usually from 102 µM), actives largely listed as inhibitors. AID 504332. Q96KQ7. G9a H3K9 monomethylation, AlphaScreen, 2 h; further: nearly all actives have a fitted effect of over 75% in size
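G9a (20 nM) preincubated 15 min RT with compounds, then 500 nM biotinylated H3K9 peptide and 20 uM SAM added; 2 h RT reaction. Monomethyl-H3K9 product detected by AlphaScreen with anti-H3K9me1 antibody, streptavidin donor and anti-rabbit IgG acceptor beads.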
BAZ2B inh – inhibitors of human BAZ2B bromodomain. AlphaScreen BAZ2B-H3K14Ac peptide displacement. Q9UIF8. Potency, µM (highest dose often 114 µM), usual class: inhibitors. AID 504333. 360,000 tested, 4.4% active; further: nearly all actives have a fitted effect of over 60% in size
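BAZ2B (50 nM) with biotin-H3(5-23)K14Ac peptide (50 nM) in PBS pH 7.4, 0.01% Tween-20, preformed 30 min, then compound 30 min at room temperature; top concentration 110uM. AlphaScreen streptavidin donor/nickel chelate acceptor beads (10 ug/mL final), 20 min dark, signal read.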
HP1b chromo inh – inhibitors of HP1-beta chromodomain binding to methylated histone tails. P83916. AlphaScreen HP1-beta / biotin-H3K9me3 peptide binding. Potency, µM (titrated, usually from 114 µM), hits mostly inhibitors. 390,000 tested, 0.56% active. AID 540317; further: nearly all actives have a fitted effect of over 70% in size
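AlphaScreen: HP1-beta (50 nM) preformed 30 min with biotin-H3(1-18)K9me3 peptide (50 nM) in PBS pH 7.4, 0.01% Tween-20. Compound added for 30 min at RT, then streptavidin donor/nickel chelate acceptor beads (10 ug/mL) for 30 min.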
JMJD2A Tudor inh – JMJD2A Tudor domain (human) inhibition; 390,000 tested, 4.4% active; Potency, µM (doses to about 114 µM), hits mostly inhibitors; AlphaScreen JMJD2A-Tudor / H3K4me3 peptide binding; O75164; AID 504339; further: nearly all actives have a fitted effect of over 50% in size
L3MBTL1 block – blocks human L3MBTL1; AlphaScreen L3MBTL1–H3K9me1 peptide binding; Potency, µM (titrated, usually from 57.1 µM), most hits filed as inhibitors; 230,000 tested, 0.66% active; further: nearly all actives have a fitted effect of over 60% in size
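L3MBTL1 50 nM + b-AHA-H3(1-15)K9me1 75 nM, 30 min RT; compound added, 30 min RT; streptavidin donor/Ni-chelate acceptor beads 10 ug/mL each final, 30 min RT dark; AlphaScreen read.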
Hits are given with their value; . = inactive; ? = inconclusive; / = not tested or not shown; [ ] = remark or other dose. The call rests on the fitted dose curve; in most records, active means well fitted inhibition curve with a large enough effect; inconclusive means small, poorly fitted or top-dose-only effect; inactive means no such curve, though single readings can be large or run the other way.

SMILES	G9a inh	BAZ2B inh	HP1b chromo inh	JMJD2A Tudor inh	L3MBTL1 block
CCCCN(C)C1=Nc2cccc3cccc1c23	10µM	.	.	?	/
COc1ccc(C2C3=C(N=C4SCC(=O)N42)c2ccccc2CC3)cc1OC (stereo not given)	39.8µM	.	.	?	.
CCN(CC)CCCN(C(=O)c1ccc(Br)cc1)c1nc(-c2ccc(OC)cc2)cs1	/	50µM	?	56µM	.
Cc1cccc(N2CCN(C(=O)Cn3c(=O)c4cccn4c4ccc(F)cc43)CC2C)c1 (stereo not given)	.	.	.	.	/
COc1ccc(C)cc1NC(=O)/C=C/c1ccc(OC)c(S(=O)(=O)N2CCOCC2)c1	?	.	.	?	.
Cc1cccc(-n2ncc(C(=O)NCc3ccco3)c2C2CCN(C(=O)OC(C)(C)C)CC2)c1	.	.	.	?	/
CCOC(=O)C1CCN(Cc2ccc(OCc3ccccc3)cc2)CC1	28µM	.	?	28µM	.
COc1cc(NC(=O)NC(C)c2c(-n3cccc3)sc3c2CCN(C)C3)cc(OC)c1 (stereo not given)	?	?	.	?	/
CCOCCCn1c(=NC(=O)c2cccs2)c(C#N)cc2c(=O)n3cccc(C)c3nc21	71µM	.	.	.	.
COc1ccc(C2C(C#N)=C(N)Oc3c2oc(CO)cc3=O)c(OC)c1OC (stereo not given)	.	.	.	11µM	.
COc1cccc(C(=O)NCC(c2ccc(N(C)C)cc2)N2CCc3ccccc32)c1OC (stereo not given)	.[12.7 µM]	14µM	?	10µM	/
Cc1ccc(CNC(=O)c2ccc(OCC(C)C)cc2)n1C	45µM	.	.	?	/
COc1cc2c(cc1OC)C(C)N(CC(=O)Nc1ccc(S(=O)(=O)N3CCCC3)cc1)CC2 (stereo not given)	40µM	.	.	.	/
CCN(CC)c1ccc(NC(=O)c2cccc(C)c2OC)c(C)c1	3.5µM	35µM	?	40µM	?
COc1ccc(C2=CSC3=C(C(=O)c4cccc(S(=O)(=O)N(C)C)c4)CCN23)cc1	8.91µM	.	.	?	/
Cc1ccc(NC(=O)CSCC(=O)N2CCN(c3cccc(C(F)(F)F)c3)CC2)cc1	.[2.33 µM]	.	.	.	.
O=c1c2sc3ccccc3c2n(Cc2cccc(Cl)c2)c(=O)n1Cc1ccccc1	.	.	.	.	/
O=C(CSC1=Nc2ccccc2C2=NC(CCC(=O)NC3CCCCC3)C(=O)N12)Nc1cccc(C(F)(F)F)c1 (stereo not given)	.	.	.	.	/
COc1ccc(N2CCN(CCCNC(=O)C3CCCN(S(=O)(=O)c4cnc[nH]4)C3)CC2)cc1 (stereo not given)	50.1µM	.	.	?	.
CCS(=O)(=O)N1CCN(C2CCC(c3ccccc3)CC2)CC1 (stereo not given)	10µM	50µM	/	/	.
CCn1c(SCC(=O)c2ccc(OC)cc2)nnc1C1CC1	.[12.7 µM]	.	.	100µM	.
Cc1ccc(-c2csc3nc[nH]c(=S)c23)cc1	.	?	.	.	.
C[C@H](CO)N1C[C@H](C)[C@@H](CN(C)S(=O)(=O)c2ccccc2)Oc2ccc(NC(=O)CCN3CCOCC3)cc2C1=O	/	/	.	.	.
Cc1ccc(CN2CCSCC2)cc1	/	?	?	22µM	.
COc1ccc(OC)c(-n2c(C)ccc2-c2ccc(S(C)(=O)=O)cc2)c1	?	45µM	.	?	/
SMILES	G9a inh	BAZ2B inh	HP1b chromo inh	JMJD2A Tudor inh	L3MBTL1 block
COc1cc(C2=NC(CO)(CO)CO2)cc(OC)c1OC	/	.	.	.	.
CCc1ccc(C2C(C(=O)Nc3ccccc3C)=C(C)Nc3nc(SCc4cccc(OC)c4)nn32)cc1 (stereo not given)	.	.	.	.	/
CCOC(=O)CSc1nc2c(sc3cccc(F)c32)c(=O)n1Cc1ccc(OC)cc1	.	.	.	.	/
c1csc(-c2nnc(N3CCCCCC3)c3ccccc23)c1	10µM	?	?	1.26µM	.
CCOC(=O)c1c(NC(=O)Nc2ccc(F)cc2)sc(C(=O)N(C)C)c1C	.	.	.	.	/
CCS(=O)(=O)NCc1cn2c(C)csc2n1	.	.	.	.	.
O=C(CN1C(=O)COc2ccc(S(=O)(=O)N3CCCCCC3)cc21)NCCc1ccccc1	.	.	.	.	/
CCCN1C(=O)C(Cc2nc3ccccc3c(=O)n2CC)c2ccccc21 (stereo not given)	.	.	.	.	/
O=C(CC1N=C2c3ccccc3N=C(SCc3ccccc3Cl)N2C1=O)NC1CCCCC1 (stereo not given)	.	.	.	.	/
COc1ccccc1NC(=O)C(=O)NNC(=O)c1ccco1	8.91µM	?	.	?	.
